Screens (PubChem BioAssay)
GPR151 activ – human GPR151 activation | Q8TDV0 | PathHunter beta-arrestin GPR151 cells, luminescence | activation, % at 11.2 µM | hit rate 1% among 650,000 | AID 1508602; in the data active means activation above about 4.9%
TEAD-YAP inh – TEAD-YAP interaction inhibition; HEK-TIYL cells, TEAD-Gal4/YAP UAS-luciferase luminescence; inhibition, % at 9.12 µM; hit rate 1.4% among 640,000; in the data active means inhibition above about 32%
MITF primary – inhibitors of human MITF | hit rate 0.91% among 650,000 | O75030 | inhibition, % at 2.6 µM | AID 1259374 | AlphaScreen MITF homodimerization, bead proximity signal; in the data active means inhibition above about 50%
FBW7 act – activators of human E3 ligase FBW7 | Q969H0 | AlphaScreen FBW7–phospho-cyclin E peptide binding, activator screen | normalized activity (activation), % at 26.1 µM | hit rate 0.13% among 650,000; in the data active means normalized activity above about 1.9%;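 further: purified mutant Fbw7 with reduced substrate affinity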
GPR151 confirm – confirmation of human GPR151 activators. shares compounds with GPR151 activ. AID 1508609. 6,700 tested, under 10 active. activation, % at 11.2 µM. GPR151 PathHunter beta-arrestin cells, luminescence, 90 min; % of EA-reagent control over plate median;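 active means mean percent activation across replicates above the confirmation screen cutoff of 4.91%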
GPR119 ag – activates human GPR119 in a GPR151 counter-screen. hit rate 0.3% among 6,700. activation, % at 11.2 µM. GPR119 PathHunter beta-arrestin cells, luminescence, 90 min; 0 = compound-well median, 100 = enzyme-acceptor control. shares compounds with GPR151 activ;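 active means mean percent activation in the counterscreen above 29.09%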;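 further: counterscreen on off-target GPR119 to flag nonselective hits from the GPR151 activator screen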
Target sequence (Q8TDV5 whole entry, looked up): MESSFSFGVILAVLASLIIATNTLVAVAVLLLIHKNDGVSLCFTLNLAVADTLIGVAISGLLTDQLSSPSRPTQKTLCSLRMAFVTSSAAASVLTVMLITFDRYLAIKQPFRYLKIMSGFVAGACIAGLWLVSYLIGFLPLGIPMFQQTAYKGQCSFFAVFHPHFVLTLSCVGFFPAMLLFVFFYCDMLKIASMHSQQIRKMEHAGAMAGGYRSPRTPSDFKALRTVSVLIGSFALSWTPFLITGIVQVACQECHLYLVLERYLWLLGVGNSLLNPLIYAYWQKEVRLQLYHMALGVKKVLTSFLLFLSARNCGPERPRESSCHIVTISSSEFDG
Of the large screens only hits and unclear results are named; the others gave an inactive call (follow-up assays come after a bar, where shown); ! = repeats disagree. Hits are enriched below; roughly 3.5% of the tested compounds scored in any of these assays.

COc1ccccc1NC(=O)CN1CCC(n2c(C)nc3cc(F)ccc32)CC1	none
Cc1ccc(N2C(=O)c3ccc([N+](=O)[O-])cc3C2=O)cc1Cl	none
CCn1c(SCC(=O)Nc2ccc(C(=O)OC)cc2)nc2cccnc21	GPR151 activ 5.5 | GPR151 confirm inactive | GPR119 ag inactive
COc1cc(C(=O)Nc2cc(C)c(O)cc2C)cc(OC)c1OC	GPR151 activ 6.1 | GPR151 confirm inactive | GPR119 ag inactive
COc1ccc(C2CNCC2c2nc3ccc(-c4cn[nH]c4)cc3[nH]2)cc1 (stereo not drawn)	GPR151 activ 6.0 | GPR151 confirm inactive | GPR119 ag inactive
COCCCNC(=O)c1cccnc1SCc1ccccc1Cl	GPR151 activ 5.5 | GPR151 confirm inactive | GPR119 ag inactive
CC1=CC=CN2C1=NC(=O)CC2(C)C(=O)N(CC(=O)NC1CCCC1)c1cc(C)cc(C)c1 (stereo not drawn)	none
CCOc1ccccc1NC(=O)c1sc2nc(C)nc(N(CC)CC)c2c1C	none
Cc1cccc(-c2nc3scc(CCNC(=O)c4cccs4)n3n2)c1	none
CCC(C)CC(=O)N1CCc2nnc(CNC(=O)CCc3cccnc3)n2CC1 (stereo not drawn)	GPR151 activ 9.0 | GPR151 confirm inactive | GPR119 ag inactive
Oc1c(C=Nc2ccc(I)cc2)sc2ccccc12	none
CCn1c(C)nnc1SCc1ccccc1	none
Cn1c(Nc2nc(NCc3nc4ccccc4[nH]3)c3ncn(-c4ccccc4)c3n2)nc2ccccc21	none
Cc1ccc(-n2c(SCC(=O)N3CCCC3)nc3c(sc(=S)n3-c3ccccc3C)c2=O)cc1	none
CC1=C/C(=N\S(=O)(=O)c2ccccc2)C(C)=CC1=O	none
NC1=NC(=O)/C(=C/c2ccc(-c3ccccc3)o2)S1	none
CC(=O)Nc1ncc(CN2CCN(C(c3ccccc3)c3ccccc3)CC2)s1	none
Cc1ccc2c(Cl)c(C(=O)Nc3cc(=O)n(C)c(=O)n3C)sc2c1	none
O=C(c1cnn2c1NC(c1cccs1)CC2C(F)(F)F)N1CCc2ccccc2C1 (stereo not drawn)	GPR151 activ 5.5 | GPR151 confirm inactive | GPR119 ag inactive
CC(CC(=O)N1CCN(c2ccc(F)cc2)CC1)c1ccccc1 (stereo not drawn)	GPR151 activ 11.2 | GPR151 confirm inactive | GPR119 ag inactive
O=C(CCc1nnc(-c2ccsc2)o1)N1CCc2sccc2C1	GPR151 activ 5.4 | GPR151 confirm inactive | GPR119 ag inactive
CCOCCCNC1CCN(c2ccc(NC(=O)c3cccc(Cl)c3)cc2)CC1	GPR151 activ 16.9 | GPR151 confirm inactive | GPR119 ag inactive
COc1ccc(CCNC(=O)c2csc(Nc3nc4ccccc4n3C)n2)cc1	none
Cc1cc2oc(C(=O)Nc3cccnc3)c(C)c2cc1C	none
O=C(Nc1cc(C(F)(F)F)cc(C(F)(F)F)c1)C1CC1	GPR151 activ 10 | GPR151 confirm inactive | GPR119 ag inactive
COc1cccc(CC2(CO)CCCN(C(=O)Nc3cccc(C(F)(F)F)c3)C2)c1 (stereo not drawn)	none
Cc1cc(=O)[nH]c2nnc(SCC(=O)N3CCCCCC3)n12	GPR151 activ 6.1 | GPR151 confirm inactive | GPR119 ag inactive
CCn1cc(CCC(=O)NC(C)C)c2ccccc21	GPR151 activ 5.6 | GPR151 confirm inactive | GPR119 ag inactive
CCOC(=O)c1c(NC(=O)CCSc2nnc3ccccn23)sc2c1CCCC2	none
COc1cccc(CN2CCN(C(=O)c3cc(Br)cs3)CC2)c1	GPR151 activ 5.8 | GPR151 confirm inactive | GPR119 ag inactive
COc1ccc(Cl)cc1-c1nc(/C=N/c2ccccn2)c(O)o1	none
CCOC(=O)c1ccc(N=Cc2c(O)cc(C)oc2=O)cc1	none
O=C(Nc1nc(-c2ccncc2)cs1)c1ccc(S(=O)(=O)N2CCCCC2)cc1	none
CCc1ccc(C(=O)COC(=O)CCC(=O)Nc2ccc(OC)cc2)cc1	GPR151 activ 6.5 | GPR151 confirm inactive | GPR119 ag inactive
CCN(CC)CCN1C(=O)c2ccccc2NC1c1ccc(Cl)cc1 (stereo not drawn)	GPR151 activ 7.6 | GPR151 confirm inactive | GPR119 ag inactive
Cc1cccc(NC(=O)C(=S)NC2CCCC2)c1C	GPR151 activ 8.2 | GPR151 confirm inactive | GPR119 ag inactive
CCN(CC)C(=O)CSc1nc2c(sc(=S)n2-c2ccccc2)c(=O)n1Cc1ccco1	none
O=c1[nH]c2ccc(S(=O)(=O)N3CCN(c4ccccn4)CC3)cc2s1	GPR151 activ 5.1 | GPR151 confirm inactive | GPR119 ag inactive
CCCSc1ncccc1C(=O)Nc1c(C)noc1C	GPR151 activ 7.4 | GPR151 confirm inactive | GPR119 ag inactive
CCN(CC)c1ccc(NC(=O)c2ccccc2[N+](=O)[O-])cc1	none
Cc1no[n+]([O-])c1COc1ccccc1C=C1C(=O)NC(=S)NC1=O	GPR151 activ 6.2 | GPR151 confirm inactive | GPR119 ag inactive
O=C(Nc1ccc2c(c1)OCO2)c1cccc(Nc2ccc3ncccc3c2)n1	GPR151 activ 6.3 | GPR151 confirm inactive | GPR119 ag inactive
Cc1ccc(-n2[nH]c(C)c(C=Nc3cccc(C(=O)O)c3)c2=O)cc1	GPR151 activ 5.4! | GPR151 confirm inactive | GPR119 ag inactive
COc1cc(CNc2cccc([N+](=O)[O-])c2)cc(OC)c1OC	none
CCN(CC)C(=O)CN1C(=O)C(O)(CC(=O)c2ccccc2)c2ccccc21 (stereo not drawn)	GPR151 activ 7.6 | GPR151 confirm inactive | GPR119 ag inactive
CCC(C)N(C(=O)c1csnn1)C(C(=O)NCc1ccc(F)cc1)c1ccco1 (stereo not drawn)	GPR151 activ 7.2 | GPR151 confirm inactive | GPR119 ag inactive
Cc1ccc(-n2ncc3c(NCc4cccnc4)ncnc32)c(C)c1	GPR151 activ 8.5 | GPR151 confirm inactive | GPR119 ag inactive
O=C(O)/C=C/c1cn(-c2ccccc2)nc1-c1cccc([N+](=O)[O-])c1	GPR151 activ 5.3 | GPR151 confirm inactive | GPR119 ag inactive
O=C(CCn1c(SCc2ccccc2F)nc2ccccc2c1=O)N1CCCCC1	none
COc1cccc(NC(=O)CSc2nnc3cc(C)nc(N)n23)c1	none
O=c1cc(CN2CCN(c3cccc(Cl)c3)CC2)occ1OCc1ccccc1	GPR151 activ 6.8 | GPR151 confirm inactive | GPR119 ag inactive
CN(CCc1ccccn1)Cc1ccc(C(=O)NCc2ccccc2Cl)c(=O)[nH]1	none
